Source: PubChem BioAssay
Rows were chosen to be rich in hits. Some 8.3% of all compounds tested hit in one or more screens of this group.
FBPA Giardia inh: inhibitors of Giardia lamblia fructose-1,6-bisphosphate aldolase; purified Giardia FBPA; actives 0.71% (n = 290,000); A8B2U2; AID 2451; Potency, µM (highest dose often 59.6 µM), hits mostly inhibitors; also: nearly all actives have a fitted effect of over 55% in size
Target sequence (A8B2U2 whole entry, looked up): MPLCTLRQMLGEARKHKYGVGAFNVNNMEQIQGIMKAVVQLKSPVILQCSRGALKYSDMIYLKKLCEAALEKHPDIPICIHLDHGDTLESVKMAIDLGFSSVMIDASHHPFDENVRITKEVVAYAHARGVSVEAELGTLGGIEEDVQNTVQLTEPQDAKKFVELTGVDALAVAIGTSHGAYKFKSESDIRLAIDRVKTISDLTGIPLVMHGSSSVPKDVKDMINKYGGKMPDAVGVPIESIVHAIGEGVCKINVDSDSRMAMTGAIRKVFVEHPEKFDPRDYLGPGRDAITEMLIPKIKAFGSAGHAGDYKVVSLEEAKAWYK
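40 nM FBPA preincubated 10 min at RT with compound (up to 57.5 uM final), then substrate plus GAPDH/TPI/NAD/arsenate coupling and diaphorase/resazurin added. Fluorescence read after 20 min at RT, 525/598 nm.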
HCV inhibitor: blocks hepatitis C virus | Potency, µM (series often up to 41.8 µM), actives largely listed as inhibitors | Huh7.5.1 HCVcc-Cre infection, luciferase reporter, 44 h | actives 3.4% (n = 340,000)
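Infectious HCVcc-Cre (~0.5 moi) was added to cells just after compound, with cells seeded 4 h earlier at 1,000 per well. Luciferase activity after 44 h culture reported infection; substrate was incubated 15 min at room temperature before reading.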
LASV entry inh: Lassa virus entry inhibition; Potency, µM (top dose mostly 37.9 µM), hits mostly inhibitors; actives 1.2% (n = 300,000); AID 540256; Lassa virus pseudotype entry inhibition, cell reporter; calls by dose curve; tested in HEK293 cells; also: nearly all actives have a fitted effect of over 50% in size
HCMV antiviral: human cytomegalovirus inhibition; HFF cells, HCMV-luciferase reporter, 72 h; active compounds read low; activity change, negative = inhibition, % at 57.5 µM; actives 4.5% (n = 410,000); in the data active = activity change below about -60%; inconclusive = no clear call, values can overlap the other calls; inactive = above about -39%
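Human foreskin fibroblasts infected with luciferase-reporter HCMV at MOI 1 PFU/cell, compounds at two doses. Luciferase measured 72 h post infection; normalized to buffer-only basal and Salinomycin (10uM) controls.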
FMDV inh: antivirals against foot and mouth disease virus; FMDV antiviral cell-based qHTS; Potency, µM (titrated, usually from 57.9 µM), usual class: inhibitors; actives 1.2% (n = 410,000); AID 1159524; calls by dose curve; tested in HEK293T cells; also: read-out not given here; nearly all actives have a fitted effect of over 45% in size
Marburg entry inh: Marburg virus entry inhibition; Marburg virus pseudotyped entry inhibition, cell reporter; Potency, µM (titrated, usually from 37.8 µM), hits mostly inhibitors; actives 1.8% (n = 300,000); AID 540276; calls by dose curve; tested in HEK293 cells
A number is an active result; - = inactive; ? = inconclusive; . = not tested or not shown; [ ] = another dose, or the depositor's remark. Unless noted, calls follow the shape of the dose curve; as a rule, active = well fitted curve in the direction sought with a large enough effect; inconclusive = small, poorly fitted or top-dose-only effect, or another doubt; inactive = no such curve, though single readings can be large; an effect the other way counts as inactive or inconclusive.

SMILES	FBPA Giardia inh	HCV inhibitor	LASV entry inh	HCMV antiviral	FMDV inh	Marburg entry inh
Cc1ccc(S(=O)(=O)Nc2ccc(-c3nnc(SCc4ccccc4Cl)o3)cc2)cc1	-	-	?	-83.5	-	?
O=[N+]([O-])c1ccc(N/N=C/c2cccnc2)cc1	-	11.2µM	-	-	-	-
CCOc1ccc(OCCC(=O)OCC(=O)NCCc2ccc(S(N)(=O)=O)cc2)cc1	.	-	.	-73	-	.
CC(=O)OC[C@@]12C(=O)[C@@H](O)[C@@H](C)[C@]3(C[C@@H](c4ccoc4)O[C@@H]3OC(C)=O)[C@H]1CCC[C@]21CO1	-	.	.	.	-	.
O=C(NC(Cc1c[nH]c2ccccc12)C(=O)O)c1cccs1 (centres undefined)	-	-	-	-	-	-
CCN(CC)C(=O)c1ccc(NC(=O)c2cccc(S(=O)(=O)N3CCN(Cc4ccccc4)CC3)c2)cc1	.	6.3µM	-	-78	?	?
CCCCC(CC)C/C=C1\CC(C(=O)OCC)Oc2ccccc21 (centres undefined) (tested in a mixture with another compound)	-	.	.	.	.	.
CCCn1c(CCC(=O)Nc2cc(OC)cc(OC)c2)nc2cccnc21	.	.	-	-	-	-
Cc1cc(Cl)ccc1OCC(=O)OCC(=O)NC1CCCC1	.	-	-	-	-	-
c1ccc(C2[C@H]3CN(Cc4cccnc4)[C@H](c4ccccc4)C34CC2(c2cccnc2)C4)cc1 (some centres undefined)	-	-[8.37 µM]	.	-65	-	.
CCN1CCN(S(=O)(=O)c2ccc(C(=O)Nc3sc4c(c3C(N)=O)CCN(CC)C4)cc2)CC1	.	-	?	-	-	8.9µM
O=C(Nc1cc(-c2nc3ccccc3o2)ccc1Cl)c1sc2c([N+](=O)[O-])cccc2c1Cl	.	.	-	-	-	-
Cc1ccc(Cl)cc1N1CCN(C(=O)C2CCN(S(=O)(=O)c3cnc[nH]3)CC2)CC1	-	-	-	-	-	-
COC(=O)[C@]12CCCCC=C1N(Cc1ccc(Cl)cc1Cl)C(=O)[C@H](CC(=O)NCc1ccc(OC)c(OC)c1)C2	.	.	.	-69.7	31.6µM	.
CN(Cc1nccs1)C(=O)c1ccc2nc(Cc3ccccc3F)oc2c1	.	-	.	-	-	.
Cc1[nH]n(-c2ccccc2)c(=O)c1/C=N/NC(=O)C(C)C	?	-	.	-	-	.
CCCC[C@H]1CCCO[C@@](C(=O)NCc2ccccn2)(C(F)(F)F)C1	-	.	.	.	.	.
O=C(N/N=C/c1ccc2c(c1)OCO2)c1ccc(NC(=O)c2ccc(F)cc2)cc1	-	-	-	-86.3	-	-
S=C(NCCc1ccccc1)N1CCn2cccc2C1c1cccnc1 (centres undefined)	-	?	-	-	-	?
CCCCCCN(C(=O)CCCCCN1C(=O)NC(c2ccc(-c3ccccc3)cc2)C(C(=O)OCc2ccccc2)=C1C)C(C(=O)NCCCC)c1ccc(OCC(=O)O)c(C(=O)O)c1 (centres undefined)	-	.	.	.	.	.
CCc1ccc(NC(=O)c2ccc(F)c(S(=O)(=O)NCc3ccc(Cl)c(Cl)c3)c2)cc1	.	.	?	-	-	.
COc1ccc(OCC(=O)N2CCN(c3cccc(C(F)(F)F)c3)CC2)cc1	-	-	?	-	-	-
COc1ccc(Cl)cc1C(=O)NNC(=O)CSc1nncn1C	.	-	-	-90.6	-	-
CCN(CC)c1ccc(NC(=O)c2ccc(=O)[nH]c2)cc1S(=O)(=O)Nc1ccccc1OC	-	22.4µM	-	-	-	?
FC(F)(F)c1cccc(CNC(=S)Nc2ccccc2)c1	-	-	-	-71.6	-	-
SMILES	FBPA Giardia inh	HCV inhibitor	LASV entry inh	HCMV antiviral	FMDV inh	Marburg entry inh
CC(C)(C)c1cc(CCC(=O)NNC(=S)NC(=O)c2ccccc2)cc(C(C)(C)C)c1O	-	2.8µM	?	.	-	?
CCOC(=O)C1CCCN(c2nc(C)nc3c2oc2ccccc23)C1 (centres undefined)	-	-	?	-	22µM	?
O=C(NCCSCc1ccc(Cl)cc1Cl)c1ccc(CN2CCOCC2)cc1	-	11µM	?	?	?	?
COc1ccc2[nH]cc(CCNc3ncncc3-c3ccccc3C)c2c1	-	.	.	.	20µM	.
CC(C)CCc1noc(CN(C)CCC2CCOCC2)n1	-	-	-	-	-	-
COc1cc(C2C(C#N)=C(N)OC3=C2C(=O)CC(C)(C)C3)cc2c1OCO2 (centres undefined)	.	10µM	?	-	-	-
Cc1ccc(C(=O)N2C(=O)C(c3ccccc3)Oc3ccccc32)cc1 (centres undefined)	-	-	?	-	-	7.94µM
O=C(c1cnc(Cl)c(Cl)c1)N1CCN(S(=O)(=O)c2ccc3ccccc3c2)CC1	.	11µM	-	-	?	?
C=CCNCCOCCOc1ccc(Cl)cc1C(C)(C)C	-	?	-	-	-	?
CCOc1ccc(NC(=O)COc2ccc(C(=O)NCc3cccnc3)cc2OC)cc1	.	?	-	-	-	-
